Experimental data published in the supplement of paper PMC12067926.

Each compound was assayed on Pseudomonas 1 (Pseudomonas baetica) (assay: relative growth (AUC of 72 h growth curve relative to DMSO control, dAUC) (ratio); higher = more growth (less inhibition), active = hit call of the paper). Settings: 20 µM;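 active = growth AUC significantly below the DMSO wells by Dunnett test; inactive = the rest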.
Outline: (§1)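 Each chemical was tested at 20 µM (1% DMSO) in 96-well plates seeded with a 1:100 dilution of cultures grown to carrying capacity in Luria–Bertani medium. These were isolates from Icelandic stream sediments and Silwood Park soil, as well as whole sediment communities. A plate reader took A600 readings hourly over 72 h, and three biological replicates were averaged. Relative growth (dAUC) is the spline-integrated area under the growth curve relative to the mean of the DMSO controls.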
In the case of `CCCSP(=O)(OCC)Oc1ccc(Br)cc1Cl` (centres undefined), the relative growth is reported as 1.12 (inactive). `CC1(C(=O)Nc2ccc(O)c(Cl)c2Cl)CCCCC1` was tested, and the relative growth was 1.08 (inactive). In the case of `C[N+](C)(C)CCCl`, the relative growth is reported as 1.07 (inactive). `CCc1cnc(C2=NC(C)(C(C)C)C(=O)N2)c(C(=O)O)c1` (centres undefined) was tested, and the relative growth was 0.912 (inactive). In the case of `CC[C@H](C)[C@H]1O[C@]2(C=C[C@@H]1C)C[C@@H]1C[C@@H](C/C=C(\C)[C@@H](O[C@H]3C[C@H](OC)[C@@H](O[C@H]4C[C@H](OC)[C@@H](O)[C@H](C)O4)[C@H](C)O3)[C@@H](C)/C=C/C=C3\CO[C@@H]4[C@H](O)C(C)=C[C@@H](C(=O)O1)[C@]34O)O2.CO[C@H]1C[C@H](O[C@H]2[C@H](C)O[C@@H](O[C@@H]3/C(C)=C/C[C@@H]4C[C@@H](C[C@]5(C=C[C@H](C)[C@@H](C(C)C)O5)O4)OC(=O)[C@@H]4C=C(C)[C@@H](O)[C@H]5OC/C(=C\C=C\[C@@H]3C)[C@]54O)C[C@@H]2OC)O[C@@H](C)[C@@H]1O`, the relative growth is reported as 1.05 (inactive). With `CCCCC(C#N)(Cn1cncn1)c1ccc(Cl)cc1` (centres undefined) the relative growth was 0.939 (inactive). For `Clc1ccc(C(c2ccc(Cl)cc2)C(Cl)(Cl)Cl)cc1`, the relative growth was 1.07 (inactive). With `CCC(C)(C)C(=O)OC1=C(c2ccc(Cl)cc2Cl)C(=O)OC12CCCCC2` the relative growth was 1.07 (inactive). `O=C1c2ccccc2C(=O)N1SC(Cl)(Cl)Cl` was tested, and the relative growth was 1.05 (inactive). For `Cc1nnc(-c2ccccc2)c(=O)n1N`, the relative growth was 1.08 (inactive). In the case of `N#Cc1c(Cl)c(Cl)c(Cl)c(C#N)c1Cl`, the relative growth is reported as 0.975 (inactive). With `CC(C)N(C)S(=O)(=O)NC(=O)c1cc(-n2c(=O)cc(C(F)(F)F)n(C)c2=O)c(F)cc1Cl` the relative growth was 1.01 (inactive). For `COC(=O)N(C(=O)N1CO[C@@]2(C(=O)OC)Cc3cc(Cl)ccc3C2=N1)c1ccc(OC(F)(F)F)cc1`, the relative growth was 1.02 (inactive). With `CN1COCN(Cc2cnc(Cl)s2)/C1=N\[N+](=O)[O-]` the relative growth was 0.927 (inactive). `CCCN(CCC)C(=O)SCc1ccccc1` was tested, and the relative growth was 1.03 (inactive). In the case of `OC(Cn1cncn1)(c1ccc(F)cc1)c1ccccc1F` (centres undefined), the relative growth is reported as 0.993 (inactive). In the case of `CC(C1CC1)C(O)(Cn1cncn1)c1ccc(Cl)cc1` (centres undefined), the relative growth is reported as 0.624 (active). With `COC(=O)c1ccccc1S(=O)(=O)NC(=O)Nc1nc(C)nc(OC)n1` the relative growth was 0.998 (inactive). For `CN(C)C(CSS(=O)(=O)O)CSS(=O)(=O)O`, the relative growth was 1.14 (inactive). For `CNC(=O)c1cc(Cl)cc(C)c1NC(=O)c1cc(Br)nn1-c1ncccc1Cl`, the relative growth was 0.975 (inactive). `CO/C=C(/C(=O)OC)c1ccccc1Oc1cc(Oc2ccccc2C#N)ncn1` was tested, and the relative growth was 1.07 (inactive). In the case of `O=C(NC(=O)c1c(F)cccc1F)Nc1ccc(OC(F)(F)C(F)OC(F)(F)F)c(Cl)c1` (centres undefined), the relative growth is reported as 1.02 (inactive). With `N#Cc1cc(Br)c(O)c(Br)c1` the relative growth was 1.06 (inactive). In the case of `CCOCN(C(=O)CCl)c1c(C)cccc1CC`, the relative growth is reported as 1.1 (inactive). `CC1(C)[C@H](/C=C(\Cl)C(F)(F)F)[C@@H]1C(=O)OC(C#N)c1cccc(Oc2ccccc2)c1` (some centres undefined) was tested, and the relative growth was 1.07 (inactive). In the case of `C#CCOc1ccc(CCNC(=O)C(OCC#C)c2ccc(Cl)cc2)cc1OC` (centres undefined), the relative growth is reported as 0.979 (inactive). In the case of `O=[N+]([O-])/N=C1\NCCN1Cc1ccc(Cl)nc1`, the relative growth is reported as 0.857 (inactive). With `Fc1ccc(Oc2ccnc3cc(Cl)cc(Cl)c23)cc1` the relative growth was 1.07 (inactive). With `CC(Oc1ccc(Oc2ncc(C(F)(F)F)cc2Cl)cc1)C(=O)O` (centres undefined) the relative growth was 1.1 (inactive). For `O=C(O)CNCP(=O)(O)O`, the relative growth was 0.996 (inactive). For `C[N+]1(C)CCCCC1`, the relative growth was 0.972 (inactive). `Oc1ccc(Cl)cc1Cc1cc(Cl)ccc1O` was tested, and the relative growth was 0.805 (inactive). `CCOP(=S)(OCC)Oc1cc(C)nc(C(C)C)n1` was tested, and the relative growth was 0.877 (inactive). `CC(C)N(C(=O)COc1nnc(C(F)(F)F)s1)c1ccc(F)cc1` was tested, and the relative growth was 1.07 (inactive). `CCCC1COC(Cn2cncn2)(c2ccc(Cl)cc2Cl)O1` (centres undefined) was tested, and the relative growth was 1.08 (inactive). `Nc1c([N+](=O)[O-])ccc(Oc2ccccc2)c1Cl` was tested, and the relative growth was 1.15 (inactive). With `COC(=O)N(OC)c1ccccc1COc1ccn(-c2ccc(Cl)cc2)n1` the relative growth was 1.13 (inactive).

The compounds below were run on Pseudomonas 2 (Pseudomonas vancouverensis) in the same assay as above. Settings: 20 µM.
Outline: as §1
With `CCCSP(=O)(OCC)Oc1ccc(Br)cc1Cl` (centres undefined) the relative growth was 1.08 (inactive). `CC1(C(=O)Nc2ccc(O)c(Cl)c2Cl)CCCCC1` was tested, and the relative growth was 1.01 (inactive). With `C[N+](C)(C)CCCl` the relative growth was 1.03 (inactive). With `CCc1cnc(C2=NC(C)(C(C)C)C(=O)N2)c(C(=O)O)c1` (centres undefined) the relative growth was 0.944 (inactive). In the case of `CC[C@H](C)[C@H]1O[C@]2(C=C[C@@H]1C)C[C@@H]1C[C@@H](C/C=C(\C)[C@@H](O[C@H]3C[C@H](OC)[C@@H](O[C@H]4C[C@H](OC)[C@@H](O)[C@H](C)O4)[C@H](C)O3)[C@@H](C)/C=C/C=C3\CO[C@@H]4[C@H](O)C(C)=C[C@@H](C(=O)O1)[C@]34O)O2.CO[C@H]1C[C@H](O[C@H]2[C@H](C)O[C@@H](O[C@@H]3/C(C)=C/C[C@@H]4C[C@@H](C[C@]5(C=C[C@H](C)[C@@H](C(C)C)O5)O4)OC(=O)[C@@H]4C=C(C)[C@@H](O)[C@H]5OC/C(=C\C=C\[C@@H]3C)[C@]54O)C[C@@H]2OC)O[C@@H](C)[C@@H]1O`, the relative growth is reported as 1.01 (inactive). In the case of `CCCCC(C#N)(Cn1cncn1)c1ccc(Cl)cc1` (centres undefined), the relative growth is reported as 0.943 (inactive). In the case of `Clc1ccc(C(c2ccc(Cl)cc2)C(Cl)(Cl)Cl)cc1`, the relative growth is reported as 0.992 (inactive). `CCC(C)(C)C(=O)OC1=C(c2ccc(Cl)cc2Cl)C(=O)OC12CCCCC2` was tested, and the relative growth was 0.983 (inactive). `O=C1c2ccccc2C(=O)N1SC(Cl)(Cl)Cl` was tested, and the relative growth was 0.992 (inactive). For `Cc1nnc(-c2ccccc2)c(=O)n1N`, the relative growth was 0.997 (inactive). `N#Cc1c(Cl)c(Cl)c(Cl)c(C#N)c1Cl` was tested, and the relative growth was 0.972 (inactive). In the case of `CC(C)N(C)S(=O)(=O)NC(=O)c1cc(-n2c(=O)cc(C(F)(F)F)n(C)c2=O)c(F)cc1Cl`, the relative growth is reported as 1.02 (inactive). `COC(=O)N(C(=O)N1CO[C@@]2(C(=O)OC)Cc3cc(Cl)ccc3C2=N1)c1ccc(OC(F)(F)F)cc1` was tested, and the relative growth was 0.991 (inactive). With `CN1COCN(Cc2cnc(Cl)s2)/C1=N\[N+](=O)[O-]` the relative growth was 1.03 (inactive). `CCCN(CCC)C(=O)SCc1ccccc1` was tested, and the relative growth was 1.05 (inactive). For `OC(Cn1cncn1)(c1ccc(F)cc1)c1ccccc1F` (centres undefined), the relative growth was 0.999 (inactive). `CC(C1CC1)C(O)(Cn1cncn1)c1ccc(Cl)cc1` (centres undefined) was tested, and the relative growth was 0.955 (inactive). In the case of `COC(=O)c1ccccc1S(=O)(=O)NC(=O)Nc1nc(C)nc(OC)n1`, the relative growth is reported as 1.01 (inactive). With `CN(C)C(CSS(=O)(=O)O)CSS(=O)(=O)O` the relative growth was 0.994 (inactive). With `CNC(=O)c1cc(Cl)cc(C)c1NC(=O)c1cc(Br)nn1-c1ncccc1Cl` the relative growth was 0.996 (inactive). For `CO/C=C(/C(=O)OC)c1ccccc1Oc1cc(Oc2ccccc2C#N)ncn1`, the relative growth was 1.02 (inactive). In the case of `O=C(NC(=O)c1c(F)cccc1F)Nc1ccc(OC(F)(F)C(F)OC(F)(F)F)c(Cl)c1` (centres undefined), the relative growth is reported as 1.01 (inactive). With `N#Cc1cc(Br)c(O)c(Br)c1` the relative growth was 1.02 (inactive). In the case of `CCOCN(C(=O)CCl)c1c(C)cccc1CC`, the relative growth is reported as 0.978 (inactive). With `CC1(C)[C@H](/C=C(\Cl)C(F)(F)F)[C@@H]1C(=O)OC(C#N)c1cccc(Oc2ccccc2)c1` (some centres undefined) the relative growth was 1.02 (inactive). `C#CCOc1ccc(CCNC(=O)C(OCC#C)c2ccc(Cl)cc2)cc1OC` (centres undefined) was tested, and the relative growth was 0.988 (inactive). With `O=[N+]([O-])/N=C1\NCCN1Cc1ccc(Cl)nc1` the relative growth was 0.973 (inactive). In the case of `Fc1ccc(Oc2ccnc3cc(Cl)cc(Cl)c23)cc1`, the relative growth is reported as 1.02 (inactive). For `CC(Oc1ccc(Oc2ncc(C(F)(F)F)cc2Cl)cc1)C(=O)O` (centres undefined), the relative growth was 1.04 (inactive). For `O=C(O)CNCP(=O)(O)O`, the relative growth was 0.994 (inactive). `C[N+]1(C)CCCCC1` was tested, and the relative growth was 0.981 (inactive). With `Oc1ccc(Cl)cc1Cc1cc(Cl)ccc1O` the relative growth was 0.755 (active). In the case of `CCOP(=S)(OCC)Oc1cc(C)nc(C(C)C)n1`, the relative growth is reported as 1.01 (inactive). With `CC(C)N(C(=O)COc1nnc(C(F)(F)F)s1)c1ccc(F)cc1` the relative growth was 1.03 (inactive). `CCCC1COC(Cn2cncn2)(c2ccc(Cl)cc2Cl)O1` (centres undefined) was tested, and the relative growth was 0.967 (inactive). With `Nc1c([N+](=O)[O-])ccc(Oc2ccccc2)c1Cl` the relative growth was 0.982 (inactive). `COC(=O)N(OC)c1ccccc1COc1ccn(-c2ccc(Cl)cc2)n1` was tested, and the relative growth was 1.04 (inactive).
